Rows were chosen to be rich in hits. Some 12% of all compounds tested hit in one or more screens of this group.
G9a inh: inhibitors of human histone lysine methyltransferase G9a; Q96KQ7; hit rate 8.8% among 350,000; Potency, µM (highest dose often 102 µM), usual class: inhibitors; G9a H3K9 monomethylation, AlphaScreen, 2 h; AID 504332; further: nearly all actives have a fitted effect of over 75% in size
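G9a (20 nM) was preincubated 15 min with compound, then reacted 2 h at room temperature with 500 nM biotin-H3K9 peptide and 20 µM SAM. Monomethyl-H3K9 detected by AlphaScreen using anti-H3K9me1 antibody.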
JMJD2A Tudor inh: JMJD2A Tudor domain (human) inhibition; O75164; AlphaScreen JMJD2A-Tudor / H3K4me3 peptide binding; Potency, µM (highest dose often 114 µM), most hits filed as inhibitors; hit rate 4.4% among 390,000; further: nearly all actives have a fitted effect of over 50% in size
Sfp PPTase inh: inhibitors of Bacillus subtilis Sfp phosphopantetheinyl transferase. AID 1490. Biochemical Sfp PPTase activity, qHTS. hit rate 3.5% among 310,000. Potency, µM, usual class: inhibitors;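 further: the enzyme is Sfp with the accession as filed and its product quenches rhodamine fluorescence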
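After 15 min at room temperature with compound, 15 nM Sfp received 5 uM rhodamine-CoA plus 12.5 uM BHQ-2-ybbR (50 mM Hepes pH 7.6, 10 mM MgCl2). Rate came from the fluorescence difference over 30 min, ex 525/em 598 nm.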
L3MBTL1 inh: blocks human L3MBTL1. AlphaScreen L3MBTL1–H3K9me1 peptide binding. Potency, µM (doses to about 57.1 µM), usual class: inhibitors. hit rate 0.66% among 230,000; further: nearly all actives have a fitted effect of over 60% in size
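Displacement of a biotinylated histone H3(1-15) peptide monomethylated at Lys9 (75 nM) from L3MBTL1 (50 nM) was measured by AlphaScreen after a 30 min room-temperature compound incubation; cefsulodin titration served as intraplate control.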
BAZ2B block: BAZ2B (human) inhibition. AlphaScreen BAZ2B-H3K14Ac peptide displacement. hit rate 4.4% among 360,000. Potency, µM (doses to about 114 µM), most hits filed as inhibitors; further: nearly all actives have a fitted effect of over 60% in size
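Inhibition is scored as reduced AlphaScreen emission. The BAZ2B/b-H3(5-23)K14Ac complex (50 nM each) in PBS pH 7.4, 0.01% Tween-20 meets compound (up to 110 uM) for 30 min at RT before bead addition.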
HP1b binding inh: inhibitors of HP1-beta chromodomain binding to methylated histone tails; P83916; AlphaScreen HP1-beta / biotin-H3K9me3 peptide binding; Potency, µM (doses to about 114 µM), most hits filed as inhibitors; hit rate 0.56% among 390,000; further: nearly all actives have a fitted effect of over 70% in size
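HP1-beta protein (50 nM final) preincubated 30 min at room temperature with biotinylated H3(1-18)K9me3 peptide (50 nM) in PBS pH 7.4, 0.01% Tween-20, then compound added for 30 min. AlphaScreen streptavidin donor/nickel chelate acceptor beads (10 ug/mL final), 30 min dark, luminescence read.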
Hits are given with their value; i = inactive; ? = inconclusive; nt = no result shown; ! = not active in a repeat; [ ] = dose if it differs, or a comment. The call rests on the fitted dose curve; in most records, active means well fitted curve in the direction sought with a large enough effect; inconclusive means small, poorly fitted or top-dose-only effect, or another doubt; inactive means no such curve, though single readings can be large; an effect the other way counts as inactive or inconclusive.

SMILES	G9a inh	JMJD2A Tudor inh	Sfp PPTase inh	L3MBTL1 inh	BAZ2B block	HP1b binding inh
CCn1cnc2cc(NC(=O)COc3ccc(C)cc3)ccc21	nt	i	nt	nt	nt	i
Cc1ccnc(SC2CC(=O)N(c3ccc(Br)cc3)C2=O)n1 (stereo not given)	nt	i	i	i	i	i
COc1ccccc1-c1nnc2sc(-c3cnccn3)nn12	?	50µM	i	nt	i	i
COc1cc(Br)cc(CN2CCN(C/C=C/c3ccccc3)CC2)c1O	40µM	?	i	i	40µM	i
COc1cc(C2C(C(=O)c3ccc(C)o3)=C(O)C(=O)N2c2cc(C)on2)ccc1OCc1ccccc1 (stereo not given)	44.7µM	i	i	nt	i	i
Cc1ccccc1C(=O)OCC(=O)N(C)c1c(N)n(Cc2ccccc2)c(=O)[nH]c1=O	i[0.501 µM]	i	nt	i	i	i
CC(OC(=O)Cn1ccccc1=O)C(=O)Nc1cc(Cl)cc(Cl)c1 (stereo not given)	nt	i	nt	i	nt	i
CCCc1c(C(=O)Nc2ccc(F)cc2F)cnn1-c1ccccc1	i	i	i	i	i	i
COc1ccc(CCNC(=O)CN2CCCc3ccccc32)cc1OC	56.2µM	i	i	i	i	i
O=S(=O)(c1ccccc1)c1nc(-c2ccccc2)oc1N1CCCCC1	22.4µM	?	?	nt	?	i
Clc1ss/c(=N\c2ccccn2)c1Cl	1.78µM	i	35.5µM	i	39.8µM	i
COc1ccc2[nH]c3c(=O)n(CCCCC(=O)N4CCC(C(N)=O)CC4)c(=S)[nH]c3c2c1	?	3.5µM	i	i	i	i
N#Cc1ccc(COC(=O)c2cnc(Cl)c(Cl)c2)cc1	i	i	i	nt	i	i
Cc1cc(C)nc(SCC(CSc2nc(C)cc(C)n2)C(=O)O)n1	i	i	i	i	i	i
O=S(=O)(c1ccccc1)c1nc(-c2ccccc2)oc1N1CCN(c2cccc(Cl)c2)CC1	i	i	nt	nt	i	i
Cc1ccc2oc(=O)c3cc(C(=O)N4CCN(c5ccccc5)CC4)sc3c2c1	i	i	nt	nt	i	i
CCN(CCCNC(=O)CSc1cc(=O)n(CC)c2ccccc12)c1ccccc1	?	50.1µM	nt	nt	?	?
COc1ccc(SCC(Cc2ccccc2)N2CCN(CCc3ccccc3)CCC2=O)cc1 (stereo not given)	nt	?	i	nt	nt	i
COCCNC(=O)C(OC(=O)c1cc2oc(C)cc2n1C)C(C)C (stereo not given)	?	i	i	i	79µM	i
Cc1cnc(CNc2ncncc2-c2ccccc2C(F)(F)F)cn1	nt	nt	70.8µM	nt	nt	nt
COc1ccc(C2c3c(n(C)c4ccccc34)C(=O)N2CC(=O)Nc2ccccc2F)cc1 (stereo not given)	?	i	nt	nt	?	i
N#C/C(=C/c1ccccc1[N+](=O)[O-])c1nnc2n1CCCCC2	i	i	i	i	i	i
CCOc1cc(/C=C2\CCCc3c2nc2ccccc2c3C(=O)O)ccc1OC	?	89µM	10µM	nt	79µM	i
COCC(=O)N1CCc2nc(COc3ccccc3)c3c(c2C1)CO[C@@H](C)C3	nt	nt	i	nt	nt	nt
NC(=S)N/N=C/c1c[nH]c2ccc(OCc3ccccc3)cc12	40µM	?	32µM	i	35µM	i
SMILES	G9a inh	JMJD2A Tudor inh	Sfp PPTase inh	L3MBTL1 inh	BAZ2B block	HP1b binding inh
Cc1ccc(NC(=O)CCC(=O)NNC(=O)c2ccccc2[N+](=O)[O-])c(C)c1	50µM	i	i	i	i	i
COCc1cc(C)nc(OCC(=O)N/N=C/c2ccc(-c3cc([N+](=O)[O-])ccc3C)o2)c1C#N	i	i	i	i	i	i
CC1(CN2CCC(n3c(=O)[nH]c4ccccc43)CC2)OCc2ccccc2-n2cccc21 (stereo not given)	?	nt	i	nt	nt	nt
Cc1ccc(NC(=O)CSc2nnc(-c3ccccn3)n2N)cc1F	i	i	i	i	i	i
ClC(CCN1CCN(Cc2ccccc2)CC1)c1ccccc1 (stereo not given)	nt	50µM	nt	nt	nt	i
Cc1c(Cl)cccc1NC(=O)N1CCN(Cc2cc(=O)n3nc(-c4ccccc4F)sc3n2)CC1	i	i	nt	nt	i	i
CCOC(=O)C1CCCN(C(=S)Nc2ccc(OC)cc2)C1 (stereo not given)	i	i	i	i	i	i

Screening data as filed in PubChem.
